Data from PubChem BioAssay AID2284129 (EPA ToxCast).
Calls of active or inactive are those of the source. The calls were made as follows: active = hit-call score of the fitted dose curve at least 0.9, where 1 is the maximum; inactive = score below 0.9.

biological target: human Cyclooxygenase COX2, PTGS2 (gene 5743) (UniProt P35354); assay: ERF_FR_ENZ_hPTGS2: Eurofins (ERF) Enzymatic LeadHunter Assay for human Cyclooxygenase COX2, conducted at France lab site
Procedure: ERF_FR_ENZ_hPTGS2 is a biochemical, single-readout assay that uses extracted gene-proteins in a cell-free assay. Measurements were taken 0.083 hour after chemical dosing in a 96-well plate. See COX2 Human Cyclooxygenase Enzymatic Assay, Cerep.ERF_FR_ENZ_hPTGS2 is an assay component calculated from the ERF_FR_ENZ_hPTGS2 assay. It is designed to measure enzyme activity using a type of enzyme reporter as detected by fluorescence intensity with fluorimetry technology.Data from the assay component ERF_FR_ENZ_hPTGS2 was analyzed at the assay endpoint, ERF_FR_ENZ_hPTGS2, in the positive analysis fitting direction relative to DMSO as the negative control and baseline of activity. Using a type of enzyme reporter, loss-of-signal activity can be used to understand changes in binding as they relate to gene PTGS2. To generalize the intended target to other relatable targets, this assay endpoint is annotated to the stress response intended target family, where the subfamily is cyclooxygenase.
Human cells are incubated for 5 minutes at room temprature with Arachidonic acid (1.2uM) + ADHP (25 uM) as sunstrate and ns-398 as control inhibitor. Test Sample Requirements: Minimum for 1) Screen: 60 ul of 10 mM stock -OR- 1 mg (pre-weighed) for 10 uM final testing. 2) Dose Response: 90 ul of 10 mM stock -OR- 1 mg (pre-weighed) for a top concentration at 10 uM.

human Cyclooxygenase COX2, PTGS2 (gene 5743), sequence (P35354 whole entry, looked up): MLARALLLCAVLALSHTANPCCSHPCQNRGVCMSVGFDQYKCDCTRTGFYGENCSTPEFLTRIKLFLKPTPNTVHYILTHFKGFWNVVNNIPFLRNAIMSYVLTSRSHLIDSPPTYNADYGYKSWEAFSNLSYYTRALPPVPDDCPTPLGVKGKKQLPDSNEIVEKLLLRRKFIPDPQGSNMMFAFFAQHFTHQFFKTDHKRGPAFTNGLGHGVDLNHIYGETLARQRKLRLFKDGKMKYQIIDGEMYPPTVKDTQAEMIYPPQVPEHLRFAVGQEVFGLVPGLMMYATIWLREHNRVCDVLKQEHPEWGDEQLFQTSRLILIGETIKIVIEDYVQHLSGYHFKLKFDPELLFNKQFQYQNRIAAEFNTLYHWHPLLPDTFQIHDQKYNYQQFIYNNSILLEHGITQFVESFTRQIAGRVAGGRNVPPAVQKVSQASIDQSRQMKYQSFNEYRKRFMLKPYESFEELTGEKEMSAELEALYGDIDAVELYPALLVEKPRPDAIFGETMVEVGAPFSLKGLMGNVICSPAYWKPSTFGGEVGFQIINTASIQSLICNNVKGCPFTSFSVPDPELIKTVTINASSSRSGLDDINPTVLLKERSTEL

Compound | AC50
COc1cc(CCC(=O)CC(=O)CCc2ccc(O)c(OC)c2)ccc1O | 274 nM (active)
